Experimental data taken from PubChem BioAssay (EPA / NIEHS).
The source made the active and inactive calls. The calls were made as follows: active = hit-call score of the fitted dose curve at least 0.9, where 1 is the maximum; inactive = score below 0.9.

The molecules below were run on CYP4A11 (gene 1579) (assay: LTEA_HepaRG_CYP4A11: Life Technologies and Expression Analysis (LTEA) Assay for CYP4A11 using HepaRG (AID 2283486)). Settings: mRNA level, 48 h; actives raise or lower the signal.
How it was run: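 Human hepatic HepaRG cultures receive duplicate 48 h exposures across a concentration-response series topping at 100 uM. Expression changes in CYP4A11 are measured by qRT-PCR relative to DMSO controls.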

Question: Which AC50 does the source give for `Cc1ccc([N+](=O)[O-])cc1` here?
Answer: 1.58 µM (active)

Question: `Nc1ccc(Cc2ccc(N)cc2)cc1` was tested. Which outcome did it give?
Answer: inactive

Question: For `O=[N+]([O-])C(Br)(CO)CO`, which outcome is on record?
Answer: inactive

Question: How did the outcome turn out when `COC(=O)c1ccccc1N` was run?
Answer: inactive

Question: Which outcome does the source give for `O=[N+]([O-])c1ccc(Oc2ccc(Cl)cc2Cl)cc1` here?
Answer: inactive

Question: With `CC(C)(C)C(O)(CCc1ccc(Cl)cc1)Cn1cncn1` (stereo unspecified) as the molecule, how does the AC50 read?
Answer: 55.2 µM (active)

Question: With `CCCCCCCCOC(=O)c1ccc(C(=O)OCCCCCCCC)c(C(=O)OCCCCCCCC)c1` as the molecule, how does the outcome read?
Answer: inactive

Question: Which outcome does the source give for `c1ccc2c(c1)oc1ccccc12` here?
Answer: inactive

Question: Which AC50 does the source give for `O=C(O)C1C2CCC(O2)C1C(=O)O` (stereo unspecified) here?
Answer: 50 µM (active)

Question: `c1ccc2c(c1)-c1cccc3cccc-2c13` was tested. Which outcome did it give?
Answer: inactive

Question: For `N#CC(Br)Br`, which outcome is on record?
Answer: inactive

Question: `CCC[CH2][Sn]([Cl])([CH2]CCC)[CH2]CCC` was tested. Which outcome did it give?
Answer: inactive

Question: `Clc1ccc(C(c2ccc(Cl)cc2)C(Cl)(Cl)Cl)cc1` was tested. Which AC50 did it give?
Answer: 50 µM (active)

Question: How did the outcome turn out when `Oc1ccc2ccc3cccc4ccc1c2c34` was run?
Answer: inactive

Question: With `[O-][Cl+]O` as the molecule, how does the outcome read?
Answer: inactive

Question: Which AC50 does the source give for `ClC1=C(Cl)C2(Cl)C3C(Cl)C=CC3C1(Cl)C2(Cl)Cl` (stereo unspecified) here?
Answer: 16.1 µM (active)

Question: With `CC(C)(C)OOC(C)(C)CCC(C)(C)OOC(C)(C)C` as the molecule, how does the outcome read?
Answer: inactive

Question: Which AC50 does the source give for `Nc1ccc(N=Nc2ccccc2)cc1` here?
Answer: 13.3 µM (active)

Question: For `CCN(CC)N=O`, which outcome is on record?
Answer: inactive

Question: Which outcome does the source give for `CC(C)N(Cc1ccccc1)C(=O)C(C)(C)C` here?
Answer: inactive

Question: How did the outcome turn out when `COC(=O)Nc1nc2ccccc2[nH]1` was run?
Answer: inactive

Question: `ClC1=C(Cl)[C@]2(Cl)[C@H]3[C@H]([C@@H]4C=C[C@H]3C4)[C@@]1(Cl)C2(Cl)Cl` was tested. Which AC50 did it give?
Answer: 29.6 µM (active)

Question: With `O=C(N[C@H](c1ccccc1)[C@@H]1CN2CCC1CC2)c1c(Cl)ccc(C(F)(F)F)c1Cl` as the molecule, how does the AC50 read?
Answer: 35.4 µM (active)

Question: For `c1ccc(N=Nc2ccccc2)cc1`, which outcome is on record?
Answer: inactive

Question: Which AC50 does the source give for `CN(C)c1ccc(C(=O)c2ccc(N(C)C)cc2)cc1` here?
Answer: 50 µM (active)

Question: For `Nc1ccc(Cl)cc1N`, which AC50 is on record?
Answer: 23.2 µM (active)

Question: Which AC50 does the source give for `CS(=O)(=O)NC(=O)c1cc(Oc2ccc(C(F)(F)F)cc2Cl)ccc1[N+](=O)[O-]` here?
Answer: 2.84 µM (active)

The molecules below were run on Cytochrome P450 3A4 (Homo sapiens) (UniProt P08684) (assay: LTEA_HepaRG_CYP3A4: Life Technologies and Expression Analysis (LTEA) Assay for CYP3A4 using HepaRG (AID 2283487)). Settings: mRNA level, 48 h; actives raise or lower the signal.
How it was run: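 Differentiated HepaRG cells in serum-free induction medium exposed in duplicate for 48 h to 8 half-log concentrations up to 100 uM in 0.5% DMSO. CYP3A4 mRNA measured by qRT-PCR normalized to ACTB, GAPDH and POLR2A; bidirectional fit versus DMSO.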

Chain of Cytochrome P450 3A4 (Homo sapiens) (P08684 whole entry, looked up): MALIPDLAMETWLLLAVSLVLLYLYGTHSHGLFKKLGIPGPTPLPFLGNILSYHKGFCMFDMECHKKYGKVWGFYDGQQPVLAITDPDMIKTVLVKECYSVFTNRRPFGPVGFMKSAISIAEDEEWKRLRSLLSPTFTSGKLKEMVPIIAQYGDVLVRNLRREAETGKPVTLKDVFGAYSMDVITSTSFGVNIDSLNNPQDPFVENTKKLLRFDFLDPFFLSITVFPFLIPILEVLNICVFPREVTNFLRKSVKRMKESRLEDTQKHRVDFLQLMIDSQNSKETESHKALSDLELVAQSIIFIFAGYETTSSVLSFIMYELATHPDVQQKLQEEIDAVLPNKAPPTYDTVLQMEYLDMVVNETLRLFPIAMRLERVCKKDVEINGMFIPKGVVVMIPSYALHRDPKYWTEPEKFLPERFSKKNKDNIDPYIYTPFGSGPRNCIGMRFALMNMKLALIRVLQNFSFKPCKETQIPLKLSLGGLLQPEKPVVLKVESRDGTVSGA

Question: How did the AC50 turn out when `Cc1ccc([N+](=O)[O-])cc1` was run?
Answer: 1.39 µM (active)

Question: `C[C@]12C=CC3=C4CCC(=O)C=C4CC[C@H]3[C@@H]1CC[C@@H]2O` was tested. Which AC50 did it give?
Answer: 0.458 µM (active)

Question: How did the outcome turn out when `Nc1ccc(Cc2ccc(N)cc2)cc1` was run?
Answer: inactive

Question: For `O=[N+]([O-])C(Br)(CO)CO`, which outcome is on record?
Answer: inactive

Question: For `COC(=O)c1ccccc1N`, which outcome is on record?
Answer: inactive

Question: Which AC50 does the source give for `CC(C)(C)C(O)(CCc1ccc(Cl)cc1)Cn1cncn1` (stereo unspecified) here?
Answer: 2.86 µM (active)

Question: How did the outcome turn out when `CCCCCCCCOC(=O)c1ccc(C(=O)OCCCCCCCC)c(C(=O)OCCCCCCCC)c1` was run?
Answer: inactive

Question: `c1ccc2c(c1)oc1ccccc12` was tested. Which outcome did it give?
Answer: inactive

Question: For `O=C(O)C1C2CCC(O2)C1C(=O)O` (stereo unspecified), which AC50 is on record?
Answer: 79.7 µM (active)

Question: With `c1ccc2c(c1)-c1cccc3cccc-2c13` as the molecule, how does the AC50 read?
Answer: 18 µM (active)

Question: With `N#CC(Br)Br` as the molecule, how does the outcome read?
Answer: inactive

Question: How did the AC50 turn out when `CCC[CH2][Sn]([Cl])([CH2]CCC)[CH2]CCC` was run?
Answer: 2.27 µM (active)

Question: Which outcome does the source give for `Oc1ccc2ccc3cccc4ccc1c2c34` here?
Answer: inactive

Question: With `[O-][Cl+]O` as the molecule, how does the outcome read?
Answer: inactive

Question: How did the AC50 turn out when `ClC1=C(Cl)C2(Cl)C3C(Cl)C=CC3C1(Cl)C2(Cl)Cl` (stereo unspecified) was run?
Answer: 0.927 µM (active)

Question: With `CC(C)(C)OOC(C)(C)CCC(C)(C)OOC(C)(C)C` as the molecule, how does the outcome read?
Answer: inactive

Question: `CCN(CC)N=O` was tested. Which outcome did it give?
Answer: inactive

Question: With `CC(C)N(Cc1ccccc1)C(=O)C(C)(C)C` as the molecule, how does the AC50 read?
Answer: 3.44 µM (active)

Question: How did the AC50 turn out when `ClC1=C(Cl)[C@]2(Cl)[C@H]3[C@H]([C@@H]4C=C[C@H]3C4)[C@@]1(Cl)C2(Cl)Cl` was run?
Answer: 4.36 µM (active)

Question: Which AC50 does the source give for `O=C(N[C@H](c1ccccc1)[C@@H]1CN2CCC1CC2)c1c(Cl)ccc(C(F)(F)F)c1Cl` here?
Answer: 81.2 µM (active)

Question: Which AC50 does the source give for `Nc1ccc(Cl)cc1N` here?
Answer: 19.7 µM (active)

Question: `CS(=O)(=O)NC(=O)c1cc(Oc2ccc(C(F)(F)F)cc2Cl)ccc1[N+](=O)[O-]` was tested. Which AC50 did it give?
Answer: 1.23 µM (active)

Each molecule was assayed on DNA damage-inducible transcript 3 (DDIT3), DDIT3 (gene 1649) (assay: LTEA_HepaRG_DDIT3: Life Technologies and Expression Analysis (LTEA) Assay for DNA damage-inducible transcript 3 (DDIT3) using HepaRG (AID 2283488)). Settings: mRNA level, 48 h; actives raise or lower the signal.
How it was run: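 Cells are human HepaRG liver cells treated for 48 h with eight half-log concentrations up to 100 uM in 0.5% DMSO. Transcript levels come from qRT-PCR normalized to three housekeeping genes, with activity fitted in both directions relative to vehicle.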

Question: Which outcome does the source give for `Cc1ccc([N+](=O)[O-])cc1` here?
Answer: inactive

Question: With `C[C@]12C=CC3=C4CCC(=O)C=C4CC[C@H]3[C@@H]1CC[C@@H]2O` as the molecule, how does the outcome read?
Answer: inactive

Question: `Nc1ccc(Cc2ccc(N)cc2)cc1` was tested. Which outcome did it give?
Answer: inactive

Question: With `O=[N+]([O-])C(Br)(CO)CO` as the molecule, how does the outcome read?
Answer: inactive

Question: Which outcome does the source give for `COC(=O)c1ccccc1N` here?
Answer: inactive

Question: For `O=[N+]([O-])c1ccc(Oc2ccc(Cl)cc2Cl)cc1`, which AC50 is on record?
Answer: 50 µM (active)

Question: How did the outcome turn out when `CCCCCCCCOC(=O)c1ccc(C(=O)OCCCCCCCC)c(C(=O)OCCCCCCCC)c1` was run?
Answer: inactive

Question: How did the outcome turn out when `c1ccc2c(c1)oc1ccccc12` was run?
Answer: inactive

Question: `O=C(O)C1C2CCC(O2)C1C(=O)O` (stereo unspecified) was tested. Which AC50 did it give?
Answer: 50 µM (active)

Question: `c1ccc2c(c1)-c1cccc3cccc-2c13` was tested. Which outcome did it give?
Answer: inactive

Question: For `N#CC(Br)Br`, which outcome is on record?
Answer: inactive

Question: With `CCC[CH2][Sn]([Cl])([CH2]CCC)[CH2]CCC` as the molecule, how does the AC50 read?
Answer: 2.28 µM (active)

Question: With `Clc1ccc(C(c2ccc(Cl)cc2)C(Cl)(Cl)Cl)cc1` as the molecule, how does the AC50 read?
Answer: 50 µM (active)

Question: With `Oc1ccc2ccc3cccc4ccc1c2c34` as the molecule, how does the outcome read?
Answer: inactive

Question: Which outcome does the source give for `[O-][Cl+]O` here?
Answer: inactive

Question: Which outcome does the source give for `ClC1=C(Cl)C2(Cl)C3C(Cl)C=CC3C1(Cl)C2(Cl)Cl` (stereo unspecified) here?
Answer: inactive

Question: With `CC(C)(C)OOC(C)(C)CCC(C)(C)OOC(C)(C)C` as the molecule, how does the outcome read?
Answer: inactive

Question: For `Nc1ccc(N=Nc2ccccc2)cc1`, which AC50 is on record?
Answer: 32.4 µM (active)

Question: How did the outcome turn out when `CCN(CC)N=O` was run?
Answer: inactive

Question: `CC(C)N(Cc1ccccc1)C(=O)C(C)(C)C` was tested. Which outcome did it give?
Answer: inactive

Question: Which outcome does the source give for `COC(=O)Nc1nc2ccccc2[nH]1` here?
Answer: inactive

Question: With `ClC1=C(Cl)[C@]2(Cl)[C@H]3[C@H]([C@@H]4C=C[C@H]3C4)[C@@]1(Cl)C2(Cl)Cl` as the molecule, how does the outcome read?
Answer: inactive

Question: How did the AC50 turn out when `O=C(N[C@H](c1ccccc1)[C@@H]1CN2CCC1CC2)c1c(Cl)ccc(C(F)(F)F)c1Cl` was run?
Answer: 36.3 µM (active)

Question: How did the outcome turn out when `c1ccc(N=Nc2ccccc2)cc1` was run?
Answer: inactive

Question: `CN(C)c1ccc(C(=O)c2ccc(N(C)C)cc2)cc1` was tested. Which outcome did it give?
Answer: inactive

Question: `Nc1ccc(Cl)cc1N` was tested. Which AC50 did it give?
Answer: 50 µM (active)

Question: For `CS(=O)(=O)NC(=O)c1cc(Oc2ccc(C(F)(F)F)cc2Cl)ccc1[N+](=O)[O-]`, which outcome is on record?
Answer: inactive
